Inconclusive results are not listed. The source made the active and inactive calls. Unless noted, calls come from the whole dose curve; as a rule, active = well fitted curve in the direction sought with a large enough effect in the repeat runs; inconclusive = weak or mixed curves; inactive = no such curve, though single readings can be large; an effect the other way counts as inactive or inconclusive.
What was measured:
[1] = qHTS assay to identify small molecule agonists of the sonic hedgehog signaling (Shh) pathway (AID 1259368; calls by dose curve;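 note: NIH/3T3-derived 3T3Gli1-Luc cells carrying a stable Gli1-driven firefly luciferase reporter; series mostly up to about 92 µM; nearly all actives have a fitted effect of over 15% in size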)
Method in brief: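 A Gli1 transcriptional response element controlled firefly luciferase in 3T3Gli1-Luc cells. Compounds and a positive control were added 4 hr after plating, and cells were incubated a further 24 hr at 37 C before luminescence detection.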

[2] = molecular target: Estrogen receptor beta (Homo sapiens) (UniProt Q92731); assay: qHTS assay to identify small molecule agonists of the estrogen receptor beta (ER-beta) signaling pathway (AID 1259377; active = well fitted activation curve with a large enough effect in the signal ratio in the repeat runs, not every such curve was filed as active; the % refers to the signal ratio)
Method in brief: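 Ratiometric beta-lactamase FRET read-out came after 2 h substrate loading at room temperature. It followed 16 h compound treatment at 37C of GripTite HEK293T cells carrying a UAS-bla reporter, plated in 2% charcoal-stripped FBS medium.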

[3] = molecular target: Estrogen receptor beta (Homo sapiens) (UniProt Q92731); assay: qHTS assay to identify small molecule antagonists of the estrogen receptor beta (ER-beta) signaling pathway (AID 1259378; active = well fitted inhibition curve with a large enough effect in the signal ratio in the repeat runs, not every such curve was filed as active; the % refers to the signal ratio)
Method in brief: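 ER-beta-UAS-bla HEK293T (GripTite) cells in 2% charcoal-stripped FBS medium were preincubated 6 hr at 37C, dosed with compound, then stimulated with 1 nM E2 (final) for 16 hr; beta-lactamase reporter read by B/G FRET fluorescence after 2 hr substrate loading.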

[4] = qHTS assay to identify small molecule agonists of the estrogen receptor beta (ER-beta) signaling pathway - cell viability counter screen (AID 1259380); note: nearly all actives have a fitted effect of over 30% in size
Method in brief: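 CellTiter-Glo read, 30 min RT, same wells as bla assay; cells ER-beta-UAS-bla HEK293T; 16 hr compound, 37C; medium 2% charcoal-stripped FBS.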

[5] = qHTS assay to identify small molecule antagonists of the estrogen receptor beta (ER-beta) signaling pathway - cell viability counter screen (AID 1259382); note: series mostly up to about 92 µM; nearly all actives have a fitted effect of over 55% in size
Method in brief: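 In this multiplexed counter screen, cells were seeded at 2,000 per well in medium with 2% charcoal-stripped FBS and incubated 6 hr before compound and 1nM final E2 were added. Sixteen hours later, ATP-based luminescence reported viability.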

[6] = molecular target: Estrogen receptor (Homo sapiens) (UniProt P03372); assay: qHTS assay to identify small molecule agonists of the estrogen receptor alpha (ER-alpha) signaling pathway in the presence of an antagonist (AID 1259383; calls by dose curve; note: top concentration of the series differs between compounds; nearly all actives have a fitted effect of over 15% in size)
Method in brief: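 Stably transfected VM7Luc4E2 reporter cells, kept 5 days in charcoal-stripped serum, received ICI-182,780 at 10.0nM final before compound addition. Following 22hr incubation at 37C and 5% CO2, luciferase signal was read by luminescence.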

[7] = qHTS assay to identify small molecule agonists or antagonists of the thyroid stimulating hormone receptor (TSHR) signaling pathway - wild type cell line counter screen (AID 1259384; calls by dose curve)
Method in brief: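 Wild-type HEK293 cells were plated 18 h at 37 C/5% CO2, pin-dosed with compound plus Ro20-1724 medium, held 30 min at room temperature, then given cAMP-d2 and anti-cAMP-cryptate; fluorescence was read after 1 h. Fifteen concentrations, triplicate.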

[8] = qHTS assay to identify small molecule agonists of the estrogen receptor alpha (ER-alpha) signaling pathway in the presence of an antagonist - cell viability counter screen (AID 1259386);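 note: series mostly up to about 92 µM; cells exposed to compounds for 22 h at 37 °C before the viability read; nearly all actives have a fitted effect of over 30% in size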
Method in brief: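 Viability counter screen using VM7Luc4E2 (full-length ER-alpha, four ERE-luciferase). The cells were treated with compounds alongside ICI-182,780 10.0nM for 22hr, and live-cell protease fluorescence was quantified with CellTiter-Fluor.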

[9] = molecular target: Progesterone receptor (Homo sapiens) (UniProt P06401); assay: qHTS assay to identify small molecule agonists of the progesterone receptor (PR) signaling pathway (AID 1346784; calls by dose curve; note: nearly all actives have a fitted effect of over 30% in size)
Method in brief: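 Agonist qHTS: compounds pinned onto 3,000 PR-UAS-bla HEK 293T cells per well in charcoal-stripped serum medium, 16hr at 37C, then beta-lactamase activity measured by LiveBLAzer FRET fluorescence after 2 hours at room temperature.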

[10] = molecular target: Progesterone receptor (Homo sapiens) (UniProt P06401); assay: qHTS assay to identify small molecule antagonists of the progesterone receptor (PR) signaling pathway (AID 1346795; active = well fitted inhibition curve with a large enough effect in the signal ratio in the repeat runs, not every such curve was filed as active; the % refers to the signal ratio)
Method in brief: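 Antagonist mode with agonist R5020 at 1 nM final and 16 hr incubation at 37C. Reporter was beta-lactamase driven by UAS in HEK293T (PR-UAS-bla), 2% charcoal-stripped serum; signal from LiveBLAzer FRET substrate, 2 hr at room temperature.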

[11] = qHTS assay to identify small molecule agonists of the progesterone receptor (PR) signaling pathway - cell viability counter screen (AID 1346799; calls by dose curve; note: nearly all actives have a fitted effect of over 45% in size)
Method in brief: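 Cytotoxicity measured by CellTiter-Glo luminescence (30 min, RT) in the same wells as the PR beta-lactamase agonist read. Those HEK293T cells had 16 h compound treatment at 37 C in 2% charcoal-stripped FBS medium.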

[12] = qHTS assay to identify small molecule antagonists of the TGF-beta/Smad signaling pathway - cell viability counter screen (AID 1346824); note: nearly all actives have a fitted effect of over 50% in size
Method in brief: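 SBE-bla HEK 293T cells were plated overnight at 37 C, then given compounds in DMSO plus TGF-beta1 (added as 0.25 ng/mL solution) for 5 hr. After the bla read, CellTiter-Glo was added to the same wells and luminescence read after 30 min at room temperature.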

[13] = qHTS assay to identify small molecule agonists of the TGF-beta/Smad signaling pathway (AID 1346859; active = well fitted activation curve with a large enough effect in the signal ratio in the repeat runs, not every such curve was filed as active; the % refers to the signal ratio; note: series mostly up to about 77 µM)
Method in brief: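 Fluorescence (ex 405 nm; em 460 and 530 nm) was read 2 h after LiveBLAzer FRET substrate at RT. The preceding compound treatment of overnight-plated SBE-bla HEK293T cells lasted 5 h at 37 C.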

[14] = molecular target: Thyrotropin-releasing hormone receptor (Homo sapiens) (UniProt P34981); assay: qHTS assay to identify small molecule antagonists of the thyrotropin-releasing hormone receptor (TRHR) signaling pathway (AID 1346877; active = well fitted inhibition curve with a large enough effect in the repeat runs, not every such curve was filed as active; note: series mostly up to about 51 µM)
Method in brief: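 Following an 18 h incubation at 37 °C and a 2 h calcium dye load, TRHR-HEK293 cells were exposed to compound (5 min, room temperature) and challenged with TRH, 1 nM final.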

[15] = qHTS assay to identify small molecule agonists of the androgen receptor (AR) signaling pathway in the presence of an antagonist - cell viability counter screen (AID 1259379);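 note: MDA-kb2 human breast cancer cells carrying an MMTV luciferase reporter; series mostly up to about 92 µM; nearly all actives have a fitted effect of over 25% in size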
Method in brief: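 Seed MDA-kb2 at 3,000 cells/well; incubate 5 hr, 37C, 0% CO2. Add nilutamide to 3.0uM final, then pin compounds at 15 concentrations. Incubate 16 hr. Add CellTiter-Fluor at 15 hr, read fluorescence after 1 hr.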

[16] = molecular target: Thyrotropin receptor (Homo sapiens) (UniProt P16473); assay: qHTS assay to identify small molecule antagonists of the thyroid stimulating hormone receptor (TSHR) signaling pathway (AID 1259385; calls by dose curve; note: nearly all actives have a fitted effect of over 20% in size; note: potency is the fitted concentration of half-maximal effect)
Method in brief: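 TSHR-HEK293 cells were plated and held 18 h at 37C/5% CO2, then given compound plus Ro20-1724 and stimulated with TSH at 1.5 ng/mL final. After 30 min at room temperature, cAMP was detected with cAMP-d2/anti-cAMP-cryptate (1 h) by fluorescence.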

[17] = qHTS assay to identify small molecule antagonists of the progesterone receptor (PR) signaling pathway - cell viability counter screen (AID 1346798); note: nearly all actives have a fitted effect of over 50% in size; note: potency is the fitted concentration of half-maximal effect; for activity change, negative = cytotoxicity: series mostly up to about 92 µM
Method in brief: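 Cytotoxicity read as CellTiter-Glo luminescence (30 min, room temperature) in the same wells as the beta-lactamase readout. HEK293T PR-UAS-bla cells in charcoal-stripped 2% FBS received compound and R5020, then 16 h at 37C, 5% CO2.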

[18] = qHTS assay to identify small molecule agonists of the TGF-beta/Smad signaling pathway - cell viability counter screen (AID 1346829); note: top concentration of the series differs between compounds; nearly all actives have a fitted effect of over 45% in size
Method in brief: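 Cytotoxicity counter screen: CellTiter-Glo luminescence (30 min, room temperature) measured in the SBE-bla HEK 293T reporter wells after 5 hr compound treatment at 37 C and the 2 hr substrate step.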
% is set by controls: 0 for no effect and ±100 for the full control effect.

Chain of Estrogen receptor (Homo sapiens) (P03372 whole entry, looked up): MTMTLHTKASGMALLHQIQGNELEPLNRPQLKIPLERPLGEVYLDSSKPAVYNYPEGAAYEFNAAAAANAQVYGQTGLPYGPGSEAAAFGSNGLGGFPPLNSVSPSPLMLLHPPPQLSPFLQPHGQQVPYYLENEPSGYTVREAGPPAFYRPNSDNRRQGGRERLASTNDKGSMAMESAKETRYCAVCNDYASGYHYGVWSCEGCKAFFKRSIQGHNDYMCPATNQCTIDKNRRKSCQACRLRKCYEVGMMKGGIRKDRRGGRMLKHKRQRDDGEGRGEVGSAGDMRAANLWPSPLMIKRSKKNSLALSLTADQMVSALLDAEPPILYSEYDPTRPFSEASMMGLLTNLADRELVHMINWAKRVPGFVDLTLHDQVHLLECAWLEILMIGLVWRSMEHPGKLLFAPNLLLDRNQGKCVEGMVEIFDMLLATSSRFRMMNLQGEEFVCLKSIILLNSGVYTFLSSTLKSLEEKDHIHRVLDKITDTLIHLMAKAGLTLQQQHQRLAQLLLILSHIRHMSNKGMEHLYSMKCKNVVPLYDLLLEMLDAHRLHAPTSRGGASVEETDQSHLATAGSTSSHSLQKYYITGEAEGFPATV
Chain of Estrogen receptor beta (Homo sapiens) (Q92731 whole entry, looked up): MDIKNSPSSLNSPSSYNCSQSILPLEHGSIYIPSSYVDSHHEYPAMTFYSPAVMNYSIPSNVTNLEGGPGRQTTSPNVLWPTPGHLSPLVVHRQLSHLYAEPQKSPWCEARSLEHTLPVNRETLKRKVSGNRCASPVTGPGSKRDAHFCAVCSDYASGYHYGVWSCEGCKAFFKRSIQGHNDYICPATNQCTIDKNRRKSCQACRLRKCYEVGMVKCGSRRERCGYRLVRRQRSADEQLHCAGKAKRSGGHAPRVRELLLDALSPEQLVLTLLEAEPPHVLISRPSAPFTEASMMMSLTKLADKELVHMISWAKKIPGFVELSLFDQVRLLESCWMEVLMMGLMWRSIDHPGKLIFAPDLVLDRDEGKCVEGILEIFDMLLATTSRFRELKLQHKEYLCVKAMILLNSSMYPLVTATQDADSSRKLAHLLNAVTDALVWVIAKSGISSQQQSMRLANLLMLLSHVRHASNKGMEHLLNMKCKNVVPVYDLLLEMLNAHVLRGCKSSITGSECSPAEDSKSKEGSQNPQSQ
Chain of Thyrotropin receptor (Homo sapiens) (P16473 whole entry, looked up): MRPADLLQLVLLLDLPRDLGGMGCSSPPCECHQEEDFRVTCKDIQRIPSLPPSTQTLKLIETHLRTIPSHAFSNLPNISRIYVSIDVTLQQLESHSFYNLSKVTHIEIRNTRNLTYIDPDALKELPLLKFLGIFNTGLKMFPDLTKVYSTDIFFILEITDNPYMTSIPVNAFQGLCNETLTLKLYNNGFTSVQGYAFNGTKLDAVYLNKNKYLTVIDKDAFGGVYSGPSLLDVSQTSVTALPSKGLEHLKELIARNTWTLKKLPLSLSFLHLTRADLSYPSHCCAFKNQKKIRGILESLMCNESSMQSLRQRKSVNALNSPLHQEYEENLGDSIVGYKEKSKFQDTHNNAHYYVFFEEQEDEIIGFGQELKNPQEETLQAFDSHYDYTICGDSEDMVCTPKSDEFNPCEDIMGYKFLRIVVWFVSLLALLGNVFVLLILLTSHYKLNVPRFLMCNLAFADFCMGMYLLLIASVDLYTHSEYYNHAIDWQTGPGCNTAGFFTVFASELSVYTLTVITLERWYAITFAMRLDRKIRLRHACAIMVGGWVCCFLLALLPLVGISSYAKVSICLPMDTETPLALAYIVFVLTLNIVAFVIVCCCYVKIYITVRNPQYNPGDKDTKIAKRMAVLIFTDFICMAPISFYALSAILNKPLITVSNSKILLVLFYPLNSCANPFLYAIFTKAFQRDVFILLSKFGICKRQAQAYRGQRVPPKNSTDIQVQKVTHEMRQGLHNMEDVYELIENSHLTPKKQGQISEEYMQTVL
Chain of Progesterone receptor (Homo sapiens) (P06401 whole entry, looked up): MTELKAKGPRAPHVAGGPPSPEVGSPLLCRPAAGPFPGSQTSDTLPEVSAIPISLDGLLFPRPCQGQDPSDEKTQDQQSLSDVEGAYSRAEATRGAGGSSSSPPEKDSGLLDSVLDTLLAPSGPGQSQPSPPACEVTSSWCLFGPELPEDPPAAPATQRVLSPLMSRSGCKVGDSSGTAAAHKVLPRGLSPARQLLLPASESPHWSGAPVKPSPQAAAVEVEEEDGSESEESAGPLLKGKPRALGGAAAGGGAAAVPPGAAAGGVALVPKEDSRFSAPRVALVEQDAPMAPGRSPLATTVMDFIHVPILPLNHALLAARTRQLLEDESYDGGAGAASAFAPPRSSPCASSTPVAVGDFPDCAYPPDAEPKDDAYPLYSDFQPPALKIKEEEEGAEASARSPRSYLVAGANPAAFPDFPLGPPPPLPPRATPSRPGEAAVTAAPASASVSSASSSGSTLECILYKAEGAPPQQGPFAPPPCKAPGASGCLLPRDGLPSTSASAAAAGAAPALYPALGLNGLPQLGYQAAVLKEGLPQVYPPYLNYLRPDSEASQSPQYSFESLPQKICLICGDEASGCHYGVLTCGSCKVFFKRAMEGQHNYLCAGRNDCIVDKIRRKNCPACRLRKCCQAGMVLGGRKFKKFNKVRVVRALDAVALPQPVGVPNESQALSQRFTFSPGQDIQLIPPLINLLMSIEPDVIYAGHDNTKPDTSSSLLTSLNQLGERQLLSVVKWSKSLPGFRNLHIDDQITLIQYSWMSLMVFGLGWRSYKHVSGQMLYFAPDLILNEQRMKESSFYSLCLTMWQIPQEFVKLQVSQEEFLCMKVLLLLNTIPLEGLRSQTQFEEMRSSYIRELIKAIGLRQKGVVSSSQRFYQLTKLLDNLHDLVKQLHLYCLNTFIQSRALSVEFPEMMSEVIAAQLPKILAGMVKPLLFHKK
Chain of Thyrotropin-releasing hormone receptor (Homo sapiens) (P34981 whole entry, looked up): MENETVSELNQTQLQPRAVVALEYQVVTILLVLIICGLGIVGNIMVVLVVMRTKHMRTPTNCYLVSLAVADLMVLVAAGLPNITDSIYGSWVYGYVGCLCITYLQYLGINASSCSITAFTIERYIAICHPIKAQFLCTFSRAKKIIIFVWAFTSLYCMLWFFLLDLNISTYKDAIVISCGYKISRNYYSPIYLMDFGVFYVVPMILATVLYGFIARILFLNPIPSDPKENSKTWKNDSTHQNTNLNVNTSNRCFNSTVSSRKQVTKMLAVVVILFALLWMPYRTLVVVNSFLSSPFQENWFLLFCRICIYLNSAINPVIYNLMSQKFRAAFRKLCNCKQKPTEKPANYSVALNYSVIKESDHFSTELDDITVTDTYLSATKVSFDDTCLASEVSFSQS

O=C1CCCCCCCCCCC(=O)OCCO1
inactive: Potency [1] | outcome [2] | Potency [3] | Potency [4] | outcome [5] | Potency [6] | outcome [7] | Potency [8] | Potency [9] | Potency [10] | Potency [11] | outcome [12] | outcome [13] | outcome [14]

CCCCNc1ccc(C(=O)OCCN(CC)CC)cc1
inactive: Potency [1] | outcome [2] | Potency [3] | Potency [15] | outcome [5] | Potency [6] | outcome [7] | Potency [16] | Potency [8] | Potency [9] | Potency [10] | Potency [17] | Potency [11] | outcome [12] | outcome [18] | outcome [13]

CCCCCCCCCC/C=C/C#N
inactive: Potency [1] | outcome [2] | Potency [3] | Potency [15] | Potency [4] | outcome [5] | Potency [6] | outcome [7] | Potency [8] | Potency [9] | Potency [10] | Potency [17] | Potency [11] | outcome [12] | outcome [13]

O=[N+]([O-])c1nccn1CO[C@@H](CO)[C@H](O)CO
inactive: Potency [1] | outcome [2] | Potency [3] | Potency [4] | outcome [5] | Potency [16] | Potency [9] | Potency [10] | Potency [17] | Potency [11] | outcome [12] | outcome [18] | outcome [13] | outcome [14]

CC(C)Nc1nc(N)nc(Cl)n1
inactive: Potency [1] | outcome [2] | Potency [15] | Potency [4] | outcome [5] | outcome [7] | Potency [16] | Potency [8] | Potency [9] | Potency [10] | Potency [17] | Potency [11] | outcome [12] | outcome [18] | outcome [13] | outcome [14]

Cc1c(-c2ccccc2)oc2c(C(=O)OCCN3CCCCC3)cccc2c1=O
inactive: Potency [1] | outcome [2] | Potency [15] | Potency [4] | outcome [5] | Potency [6] | outcome [7] | Potency [8] | Potency [9] | Potency [17] | Potency [11] | outcome [12] | outcome [14]
active: Potency [16] 23.7 µM

FC(F)(F)C(F)(F)C(F)(F)C(F)(F)C(F)(F)C(F)(F)C(F)(F)C(F)(F)Br
inactive: Potency [1] | outcome [2] | Potency [3] | Potency [15] | Potency [4] | outcome [5] | Potency [6] | Potency [16] | Potency [9] | Potency [10] | Potency [17] | Potency [11] | outcome [12] | outcome [18] | outcome [13]

O=C(O)c1ccccc1Nc1cc(Cl)ccc1C(=O)O
inactive: activity change [1] -0.0136% [at 18.9 µM, hits give high values] | activation [2] 0.616% [at 19 µM] | activity change, negative = cytotoxicity [4] -3.75% [at 19 µM] | activity change, negative = cytotoxicity [5] -13.6% [at 19 µM] | activation [6] -1.25% [at 19 µM] | cAMP activity change [7] 0.0654% [at 18.9 µM] | activity change, negative = inhibition [16] 2.68% [at 19 µM] | activity change, negative = cytotoxicity [8] -2.8% [at 19 µM] | viability change, negative = cytotoxic [12] 0.61% [at 15.8 µM] | activity change, negative = cytotoxicity [18] 9.07% [at 15.8 µM] | activation [13] -1.11% [at 15.8 µM] | activity, negative = inhibition [14] 1.01% [at 10.5 µM]
active: Potency [17] 13 µM

CCN[C@H]1CN(CCCOC)S(=O)(=O)c2sc(S(N)(=O)=O)cc21
inactive: Potency [1] | outcome [2] | Potency [3] | Potency [15] | Potency [4] | outcome [5] | Potency [6] | outcome [7] | Potency [16] | Potency [8] | Potency [9] | Potency [10] | Potency [17] | Potency [11] | outcome [12] | outcome [13] | outcome [14]
